This is part of a sample that, as a whole, favours compounds with a hit. Of some 79,000 tested, about 15% had one in any assay. The source made the active and inactive calls. Rule as the data show it: active = growth inhibition above about 70%; inactive = the rest.
Assay: NCI Yeast Anticancer Drug Screen. Data for the sgs1 mgt1 strain (AID 161);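 also: 0% = growth of cultures given vehicle only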
Conditions: S. cerevisiae sgs1 mgt1 strain, at 50.0 µM, hits give high values
Procedure, shortened: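 Growth of a repair-deficient yeast mutant was monitored after compound treatment and expressed as inhibition relative to vehicle-treated cultures.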

Row | SMILES | growth inhibition
1 | CC(CN(C)C)C(=O)/C=C/c1c(Cl)cccc1Cl (stereo not given) | 90.2% (active)
2 | COc1ccc(C(=O)c2cc(Br)ccc2O)cc1 | 84% (active)
3 | COc1cccc(OC)c1C(=O)/C=C/c1ccccc1 | 69.9% (inactive)
4 | S=C(Nc1ccc(Cl)c(Cl)c1)SC1CCCCC1 | 87.1% (active)
5 | Cc1sc(N=Nc2c(O)[nH]c3ccccc23)nc1-c1ccccc1 | 19.9% (inactive)
6 | O=C(NC(c1ccccc1)N1CCOCC1)c1ccccc1 (stereo not given) | 96.3% (active)
7 | Cc1nc2ccc3c(ccc4nc(C)c(N=Nc5ccc(C(=N)N)cc5)c(O)c43)c2c(O)c1N=Nc1ccc(C(=N)N)cc1 | 85.2% (active)
8 | CN(C)CCNC(=O)C(c1ccccc1)c1ccccc1 | 12.8% (inactive)
9 | CCOc1ccc(C(=O)CCN2CCOCC2)cc1 | 57% (inactive)
10 | O=S(Nc1ccccc1Br)c1ccccc1 (stereo not given) | 59.2% (inactive)
11 | CSC(=S)N/N=C(\C)c1ccc[nH]1 | 79.7% (active)
12 | Cc1ccc(Cl)cc1NN | 48.6% (inactive)
13 | C[C@]12CC[C@H](O)C[C@@H]1CC[C@@H]1[C@@H]2CC[C@]2(C)[C@@H](c3cc(C(F)(F)F)n[nH]3)CC[C@@H]12 | 63% (inactive)
14 | CCCOC(=O)C(S)C(S)C(=O)OCCC (stereo not given) | 12.4% (inactive)
15 | CCC(C)(C)c1cc(Br)c(NS(=O)(=O)c2ccc(NC(C)=O)cc2)c(Br)c1 | -0.45% (inactive)
16 | Cn1c2c(c3nc(N)nc(N)c3c1=O)CCc1ccccc1-2 | 69.5% (inactive)
17 | Cc1ccc(C(O)CCN2CCOCC2)c(C)c1 (stereo not given) | 78% (active)
18 | COC(=O)CCCC(=O)NC1=C(Nc2ccccc2)C(=O)c2ccccc2C1=O | 52.2% (inactive)
19 | Oc1cc(Br)cc2cccnc12 | 84.3% (active)
20 | COC(=O)Cc1cn[nH]c1C(=O)OC | 1.7% (inactive)

Row | SMILES | growth inhibition
21 | O=C1CCCCCCC2=C1C(Sc1ccccc1)CC2 (stereo not given) | 75.2% (active)
22 | CC/C(=C1\C=CC(=O)S1)C(CC)c1ccc(OC(C)=O)cc1 (stereo not given) | 99.3% (active)
23 | COc1ccc(C2=C(Cl)C(=O)N(c3ccc(C)cc3)C(=O)C2(Cl)Cl)cc1 | 94.2% (active)
24 | CN(C)C1C[C@@H](O[Si](C)(C)C(C)(C)C)C=C1S(=O)(=O)c1ccccc1 (stereo not given in full) | 36.4% (inactive)
25 | NC(=O)C(=O)N/N=C/c1ccc([N+](=O)[O-])o1 | 71.7% (active)
26 | O=C(O)C1CCC(CC2CC3CCC2C3)CC1 (stereo not given) | 41.8% (inactive)
27 | CCCCCCCCCCCCOCC[N+](CCO)(CCO)Cc1ccccc1 | 99.2% (active)
28 | Cc1cc(C)cc([C@H](C)N=Cc2cc(Br)ccc2O)c1 | 89.9% (active)
29 | C=CC1(c2ccc(OC)cc2)OCCCO1 | 87.5% (active)
30 | CC(C)CCOC(=O)c1ccc(O)cc1.[Zn+2] | 76.8% (active)
31 | C/C=C/C=C\C1OC(O)([C@H](CC)C(=O)NC/C=C/C=C(\C)[C@H](OC)C(C)C2OC(\C=C/C=C/C=C(\C)C(=O)c3c(O)ccn(C)c3=O)[C@H](O)[C@@H]2O)C(O)C(O)C1(C)C (stereo not given in full) | 80.5% (active)
32 | O=c1cccccc1[O-].O=c1cccccc1[O-].O=c1cccccc1[O-].[Dy+3] | 91.6% (active)
33 | CCCC(=O)Oc1ccc(-c2ccc(Br)cc2)cc1 | 88.8% (active)
34 | Oc1c(Cl)c(Cl)c(O)c2c1CCCC2 | 99.2% (active)
35 | Clc1nc(Cl)nc(N2CCCc3ccccc32)n1 | 85.9% (active)
36 | CC[C@H]1CN2CCc3cc(OC)c(OC)cc3[C@@H]2C[C@@H]1C[C@H]1NCCc2cc(OC)c(OC)cc21 | 4% (inactive)
37 | S=C(NCCc1ccccc1)N/N=C/c1ccc(Cl)cc1 | 83.5% (active)
38 | O=C(O)Cc1ccc2c(c1O)C(=O)c1ccccc1C2=O | 78.8% (active)
39 | CC1CCN(C(=S)NNC(C)c2cc3ccccc3cn2)CC1 (stereo not given) | 88.6% (active)
40 | Cc1c[nH]c(C(=O)O)c1-c1ccc2c(-c3ccccc3)nc3ccccc3n12 | 89.4% (active)

Assay: NCI Yeast Anticancer Drug Screen. Data for the cln2 rad14 strain (AID 165);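 also: 0% = growth equal to vehicle treated cultures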
Conditions: S. cerevisiae cln2 rad14 strain, at 5.0 µM (retest, dose inferred, filed as 0.5), hits give high values
Procedure, shortened: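 Strain: cln2 rad14 yeast, altered in cell cycle control and DNA damage repair. Read-out: growth inhibition vs vehicle.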

Row | SMILES | growth inhibition
41 | CC(CN(C)C)C(=O)/C=C/c1c(Cl)cccc1Cl (stereo not given) | 2% (inactive)
42 | COc1ccc(C(=O)c2cc(Br)ccc2O)cc1 | -20% (inactive)
43 | COc1cccc(OC)c1C(=O)/C=C/c1ccccc1 | -7% (inactive)
44 | S=C(Nc1ccc(Cl)c(Cl)c1)SC1CCCCC1 | -1% (inactive)
45 | Cc1sc(N=Nc2c(O)[nH]c3ccccc23)nc1-c1ccccc1 | 14% (inactive)
46 | O=C(NC(c1ccccc1)N1CCOCC1)c1ccccc1 (stereo not given) | -2% (inactive)
47 | Cc1nc2ccc3c(ccc4nc(C)c(N=Nc5ccc(C(=N)N)cc5)c(O)c43)c2c(O)c1N=Nc1ccc(C(=N)N)cc1 | -4% (inactive)
48 | CN(C)CCNC(=O)C(c1ccccc1)c1ccccc1 | -1% (inactive)
49 | CCOc1ccc(C(=O)CCN2CCOCC2)cc1 | 15% (inactive)
50 | O=S(Nc1ccccc1Br)c1ccccc1 (stereo not given) | 1% (inactive)
51 | CSC(=S)N/N=C(\C)c1ccc[nH]1 | -13% (inactive)
52 | Cc1ccc(Cl)cc1NN | -1% (inactive)
53 | C[C@]12CC[C@H](O)C[C@@H]1CC[C@@H]1[C@@H]2CC[C@]2(C)[C@@H](c3cc(C(F)(F)F)n[nH]3)CC[C@@H]12 | 7% (inactive)
54 | CCCOC(=O)C(S)C(S)C(=O)OCCC (stereo not given) | 19% (inactive)
55 | CCC(C)(C)c1cc(Br)c(NS(=O)(=O)c2ccc(NC(C)=O)cc2)c(Br)c1 | 9% (inactive)
56 | Cn1c2c(c3nc(N)nc(N)c3c1=O)CCc1ccccc1-2 | -2% (inactive)
57 | Cc1ccc(C(O)CCN2CCOCC2)c(C)c1 (stereo not given) | 44% (inactive)
58 | COC(=O)CCCC(=O)NC1=C(Nc2ccccc2)C(=O)c2ccccc2C1=O | 15% (inactive)
59 | Oc1cc(Br)cc2cccnc12 | 99% (active)
60 | COC(=O)Cc1cn[nH]c1C(=O)OC | -66% (inactive)

Row | SMILES | growth inhibition
61 | O=C1CCCCCCC2=C1C(Sc1ccccc1)CC2 (stereo not given) | 13% (inactive)
62 | CC/C(=C1\C=CC(=O)S1)C(CC)c1ccc(OC(C)=O)cc1 (stereo not given) | 0% (inactive)
63 | COc1ccc(C2=C(Cl)C(=O)N(c3ccc(C)cc3)C(=O)C2(Cl)Cl)cc1 | 1% (inactive)
64 | CN(C)C1C[C@@H](O[Si](C)(C)C(C)(C)C)C=C1S(=O)(=O)c1ccccc1 (stereo not given in full) | -14% (inactive)
65 | NC(=O)C(=O)N/N=C/c1ccc([N+](=O)[O-])o1 | -1% (inactive)
66 | O=C(O)C1CCC(CC2CC3CCC2C3)CC1 (stereo not given) | -79% (inactive)
67 | CCCCCCCCCCCCOCC[N+](CCO)(CCO)Cc1ccccc1 | 97% (active)
68 | Cc1cc(C)cc([C@H](C)N=Cc2cc(Br)ccc2O)c1 | -4% (inactive)
69 | C=CC1(c2ccc(OC)cc2)OCCCO1 | 27% (inactive)
70 | CC(C)CCOC(=O)c1ccc(O)cc1.[Zn+2] | 2% (inactive)
71 | C/C=C/C=C\C1OC(O)([C@H](CC)C(=O)NC/C=C/C=C(\C)[C@H](OC)C(C)C2OC(\C=C/C=C/C=C(\C)C(=O)c3c(O)ccn(C)c3=O)[C@H](O)[C@@H]2O)C(O)C(O)C1(C)C (stereo not given in full) | -14% (inactive)
72 | O=c1cccccc1[O-].O=c1cccccc1[O-].O=c1cccccc1[O-].[Dy+3] | 10% (inactive)
73 | CCCC(=O)Oc1ccc(-c2ccc(Br)cc2)cc1 | -6% (inactive)
74 | Oc1c(Cl)c(Cl)c(O)c2c1CCCC2 | 14% (inactive)
75 | Clc1nc(Cl)nc(N2CCCc3ccccc32)n1 | 22% (inactive)
76 | CC[C@H]1CN2CCc3cc(OC)c(OC)cc3[C@@H]2C[C@@H]1C[C@H]1NCCc2cc(OC)c(OC)cc21 | 1% (inactive)
77 | S=C(NCCc1ccccc1)N/N=C/c1ccc(Cl)cc1 | 34% (inactive)
78 | O=C(O)Cc1ccc2c(c1O)C(=O)c1ccccc1C2=O | -2% (inactive)
79 | CC1CCN(C(=S)NNC(C)c2cc3ccccc3cn2)CC1 (stereo not given) | 82% (active)
80 | Cc1c[nH]c(C(=O)O)c1-c1ccc2c(-c3ccccc3)nc3ccccc3n12 | 8% (inactive)
